We go through 3 molecules from the supplement of paper PMC7366291.

Common to all, as to details: 25 µM; exposure: 24-48 hpf
Assay [1] has as its system Danio rerio Tg(wt1b:EGFP) embryo, pronephros. The experiment in a line: glomerular separation, fold change vs DMSO control; higher = glomeruli further apart (abnormal). A digest of the protocol: (§1)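 Every feature is expressed as a fold change relative to the averaged DMSO-treated embryos of the same day. The exposure ran from 24 to 48 hpf at 28.5°C, with dechorionated Tg(wt1b:EGFP) zebrafish embryos in HEPES-buffered E3 containing 0.003% PTU, 0.5% DMSO and 25 μM compound. Dorsal pronephros images taken in agarose-filled 96-well plates were reduced to maximum projections, on which 16 reference points were set by hand in Fiji for a macro to compute distances and angles. Values more than 2 SD from the feature mean were not used.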

The test system is the same in assay [2]. The experiment in a line: glomerular width (mean of left and right), fold change vs DMSO control; higher = wider glomerulus. A digest of the protocol: as §1
Assay [3] has the same test system. The experiment in a line: fraction of imaged embryos annotated as normal kidney; higher = less nephrotoxic; extreme values may be limits of the assay. A digest of the protocol:
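Embryos of the Tg(wt1b:EGFP) zebrafish line were dechorionated and held in 12-well plates with 25 μM compound in 0.5% DMSO and 5 mM HEPES-buffered E3 containing 0.003% PTU, from 24 to 48 hpf at 28.5°C. Larvae were then anaesthetised with tricaine, set dorsal side up in agarose-filled 96-well plates, and their pronephroi imaged by widefield fluorescence at 470 nm over 10 z-slices. Each value is the fraction of embryos per treatment placed in the normal-kidney category after manual annotation of maximum projections.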

For assay [4] the test system is unchanged. In words: pronephric angle neck segment to proximal convoluted tubule (mean of left and right), fold change vs DMSO control; higher = larger pronephric angle. The gist of the method:
as §1

SMILES strings stand for the structures. Counter-ions that a name gives are not always drawn. ± gives the standard deviation or the standard deviation of the averaged measurements.

In turn, `CN1CCN(C2=Nc3ccccc3Oc3ccc(Cl)cc32)CC1` [Loxapine succinate] came in with a glomerular separation in assay [1] of 1.15 ± 0.43. For the same molecule, in assay [2], the glomerular width was determined as 0.974 ± 0.014. Moreover, the “fraction of imaged embryos annotated as normal kidney” value in assay [3] came to 0.75. The “pronephric angle neck segment” value in assay [4] was determined as 1.06 ± 0.013.
On the same counts, the results for `CN(C)CCC(c1ccc(Br)cc1)c1ccccn1` (configuration not stated) [Brompheniramine maleate] are 0.985 ± 0.22, 1.04 ± 0.065, 1 and 1.05 ± 0.056.
On the same counts, the results for `CN(C)CCOC(=O)C(c1ccccc1)C1(O)CCCC1` (configuration not stated) [Cyclopentolate hydrochloride] are 0.745 ± 0.24, 0.9284 ± 0.0066, 0.75 and 1.02 ± 0.035.
